Test [1] can be described thus: ATG_PBREM_CIS: Attagene CIS-FACTORIAL HepG2 Assay for human Phenobarbital-responsive Enhancer Module (PBREM) (AID 2282955). The settings on record: HepG2 PBREM cis-reporter, Attagene multiplexed transcription; actives raise or lower the signal. In outline:
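Readout: reporter mRNA, fluorescent RT-PCR fragments separated by capillary electrophoresis. System: HepG2 transiently transfected with cis-regulated reporter units. Exposure: 24 h. Analysis: bidirectional, DMSO baseline.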

The nature of test [2]: ATG_PXRE_CIS: Attagene CIS-FACTORIAL HepG2 Assay for human Pregnane X Receptor Element (PXRE) (AID 2282957). The settings on record: HepG2 Attagene CIS-FACTORIAL PXRE reporter, mRNA; actives raise or lower the signal. In outline: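 Transfect HepG2 with MRTUs (cis promoter elements); dose chemical, incubate 24 h; isolate RNA, RT with oligo(dT), PCR, 6-FAM label, HpaI cut, CE. Gain/loss fit vs DMSO.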

Test [3] is described as follows: ATG_PPRE_CIS: Attagene CIS-FACTORIAL HepG2 Assay for human Peroxisome Proliferator-activated Response Element (PPRE) (AID 2282958). The settings on record: HepG2 PPRE cis-element reporter, Attagene transcription factor profiling; actives raise or lower the signal. In outline: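 After human HepG2 hepatoma cells were transiently transfected with cis-promoter reporter constructs, they were exposed to test chemicals for 24 hours. Reporter RNA was then reverse-transcribed, PCR-amplified, FAM-labeled, HpaI-digested and quantified by capillary electrophoresis.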

Test [4] can be described thus: ATG_RORE_CIS: Attagene CIS-FACTORIAL HepG2 Assay for human RAR-related Orphan Receptor Element (RORE) (AID 2282959). The settings on record: HepG2 Attagene cis-factorial RORE reporter, mRNA; actives raise or lower the signal. In outline: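 Measured here: transcript induction of a cis-regulated reporter in HepG2 cells transiently transfected via FuGene 6. After 24 h, RNA was processed by RT-PCR and fluorescent capillary electrophoresis; DMSO defined baseline activity.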

Test [5] can be described thus: ATG_Sox_CIS: Attagene CIS-FACTORIAL HepG2 Assay for human SRY-box transcription factor (SOX) (AID 2282960). The settings on record: HepG2 Attagene cis-factorial SOX reporter, mRNA; actives raise or lower the signal. In outline: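 Using transiently transfected HepG2 cells, reporter transcription driven by cis elements was assessed 24 h after dosing. Signal was fluorescence of capillary-separated RT-PCR products, with DMSO defining baseline activity.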

The target of test [6] is Transcription factor Sp1 (Homo sapiens) (UniProt P08047). The experiment in a line: ATG_Sp1_CIS: Attagene CIS-FACTORIAL HepG2 Assay for human Specificity Protein 1 (Sp1) (AID 2282961). The settings on record: HepG2 Sp1 cis-reporter transcription, actives raise or lower the signal. In outline:
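After transient transfection of HepG2 cells with cis-promoter reporter units and 24 h chemical treatment, reporter transcripts were quantified by RT-PCR and capillary electrophoresis fluorescence. Gain- and loss-of-signal fitted against DMSO.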

Test [7] is described as follows: ATG_SREBP_CIS: Attagene CIS-FACTORIAL HepG2 Assay for human Sterol Regulatory Element Binding (SREBP) (AID 2282962). The settings on record: HepG2 Attagene cis-factorial SREBP reporter, mRNA; actives raise or lower the signal. Summed up:
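mRNA induction of transfected cis-promoter reporters in HepG2 cells, 24 h post-dose. Detection: RT-PCR with 6-FAM-labelled products, HpaI digest, capillary electrophoresis. DMSO served as negative control and baseline.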

Test [8] addresses Signal transducer and activator of transcription 3 (Homo sapiens) (UniProt P40763). The experiment in a line: ATG_STAT3_CIS: Attagene CIS-FACTORIAL HepG2 Assay for human Signal Transducer and Activator of Transcription 3 (STAT3) (AID 2282963). The settings on record: HepG2, Attagene cis-factorial STAT3 reporter transcription; actives raise or lower the signal. In outline:
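Endogenous STAT3-responsive cis-element activity was read in transiently transfected HepG2 cells after 24 h treatment. Reporter transcripts were quantified via RT-PCR and capillary electrophoresis, with DMSO as negative control and bidirectional curve fitting.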

A short description of test [9]: ATG_TA_CIS: Attagene CIS-FACTORIAL HepG2 Assay for human TA Basal Promoter (AID 2282964). The settings on record: HepG2 Attagene CIS-factorial TA basal promoter reporter; actives raise or lower the signal. In outline: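 Steps: transfect HepG2 with MRTUs; dose 24 h; isolate RNA, DNase-treat, reverse-transcribe; PCR and FAM-label reporter cDNA; digest with HpaI 2h at 37 C; run capillary electrophoresis. Activity fitted both directions against DMSO.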

Test [10] is described as follows: ATG_TCF_b_cat_CIS: Attagene CIS-FACTORIAL HepG2 Assay for human T-Cell-Factor with beta-catenin (TCF/b-cat) (AID 2282965). The settings on record: HepG2 TCF/beta-catenin cis-reporter transcription, actives raise or lower the signal. In outline:
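Endogenous TCF/LEF activity read as reporter transcript level via RT-PCR and capillary electrophoresis fluorescence in transfected HepG2, 24 h exposure; gain or loss of signal fitted against DMSO controls.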

Test [11] in a line: ATG_TAL_CIS: Attagene CIS-FACTORIAL HepG2 Assay for human TAL Basal Promoter (AID 2282966).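 Further: background control endpoint measuring basal TAL promoter reporter mRNA not a specific factor.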 The settings on record: HepG2 Attagene cis-factorial TAL promoter reporter; actives raise or lower the signal. Summed up: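 Fluorescence of labelled reporter cDNA fragments, resolved by capillary electrophoresis, gave the readout. Human HepG2 liver cells carried transiently transfected cis-element reporter units and were treated for 24 hours; activity was fitted bidirectionally against DMSO.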

Test [12] is described as follows: ATG_TGFb_CIS: Attagene CIS-FACTORIAL HepG2 Assay for human Transforming Growth Factor (TGF) (AID 2282967). The settings on record: HepG2 Attagene CIS TGFb reporter, mRNA transcription; actives raise or lower the signal. Summed up:
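Cells were dosed for 24 hours, after which total RNA was reverse-transcribed and reporter sequences amplified, labeled and sized by capillary electrophoresis. Activity was fitted in both directions against DMSO.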

Test [13] deals with Nuclear receptor subfamily 1 group I member 3 (Homo sapiens) (UniProt Q14994). The experiment in a line: ATG_CAR_TRANS: Attagene TRANS-FACTORIAL HepG2 Assay for human Constitutive Androstane Receptor (CAR) (AID 2282969; active means hit-call score of the fitted dose curve at least 0.9, where 1 is the maximum;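 further: activators raise reporter mRNA above DMSO so AC50 marks induction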). The settings on record: HepG2 Attagene TRANS-FACTORIAL CAR reporter. In outline:
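Readout is reporter mRNA induction, quantified by fluorescent primer extension and capillary electrophoresis after RT-PCR. Cells were HepG2 transiently carrying chimeric NR-Gal4 constructs with GAL4-UAS reporters, treated for 24 h; activity scored upward from DMSO.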

In test [14] the target is Estrogen receptor (Homo sapiens) (UniProt P03372). The experiment in a line: ATG_ERa_TRANS: Attagene TRANS-FACTORIAL HepG2 Assay for human Estrogen Receptor alpha (ERa) (AID 2282970; active means hit-call score of the fitted dose curve at least 0.9, where 1 is the maximum). The settings on record: HepG2 Attagene TRANS ERa GAL4 reporter, mRNA. In outline:
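Human liver HepG2, transient transfection of multiple GAL4-UAS reporter units; TRANS format (exogenous NR-Gal4 chimera). 24 h dosing. Readout: reporter mRNA, RT-PCR, 6-FAM primer extension, HpaI digest, capillary electrophoresis. Positive direction vs DMSO.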

For test [15], the target named is X-box-binding protein 1 (Homo sapiens) (UniProt P17861). The experiment in a line: ATG_Xbp1_CIS: Attagene CIS-FACTORIAL HepG2 Assay for human X-box Binding Protein 1 (XBP1) (AID 2282972). The settings on record: HepG2 XBP1 cis-element reporter, Attagene multiplex; actives raise or lower the signal. In outline:
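Fluorescence-labelled cDNA fragments from reporter transcripts, separated by capillary electrophoresis, give the signal. Source: HepG2 cells transfected with promoter-driven reporter units, harvested 24 h post-dose. DMSO served as reference for bidirectional curve fitting.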

Test [16] can be described thus: ATG_VDRE_CIS: Attagene CIS-FACTORIAL HepG2 Assay for human Vitamin D Receptor Element (VDRE) (AID 2282968). The settings on record: HepG2 VDRE cis-reporter transcription, actives raise or lower the signal. In outline: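 Reporter mRNA induction, quantified by capillary electrophoresis of fluorescently labelled RT-PCR products, was read 24 h after dosing HepG2 cells carrying transiently transfected cis-regulated reporter units; gain or loss relative to DMSO.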

A short description of test [17]: ATG_GAL4_TRANS: Attagene TRANS-FACTORIAL HepG2 Assay for GAL4 (Internal Marker) (AID 2282976; active means hit-call score of the fitted dose curve at least 0.9, where 1 is the maximum). The settings on record: HepG2 Attagene TRANS GAL4 internal marker reporter. In outline:
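First, HepG2 cells were transfected with reporter units under GAL4-UAS control. Next, they were treated with chemical for 24 h. Finally, RNA was reverse-transcribed, PCR-amplified, FAM-labelled and resolved by capillary electrophoresis, with induction scored against DMSO.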

Test [18] addresses Paired box protein Pax-6 (Homo sapiens) (UniProt P26367). The experiment in a line: ATG_Pax6_CIS: Attagene CIS-FACTORIAL HepG2 Assay for human Paired Box 6 (PAX6) (AID 2282956). The settings on record: HepG2 CIS-FACTORIAL PAX6 reporter transcription, RNA readout; actives raise or lower the signal. In outline: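 Multiplexed cis-reporter HepG2 system; 24 h treatment; reporter mRNA read by RT-PCR/CE fluorescence; bidirectional fit vs DMSO.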

Test [19] has as its target Steroid hormone receptor ERR1 (Homo sapiens) (UniProt P11474). Nature of the test: ATG_ERRa_TRANS: Attagene TRANS-FACTORIAL HepG2 Assay for human Estrogen-Related Receptor alpha (ERRa) (AID 2282971; active means hit-call score of the fitted dose curve at least 0.9, where 1 is the maximum). The settings on record: HepG2 Attagene TRANS reporter, ERRa transactivation. In outline: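 Reporter transcript induction was quantified by RT-PCR and capillary electrophoresis of FAM-labelled, HpaI-cut products after 24 h treatment of HepG2 cells carrying transiently transfected GAL4-UAS reporter units and an exogenous ERRa-Gal4 fusion; activity scored as increase over DMSO.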

Test [20] in a line: ATG_M_19_TRANS: Attagene TRANS-FACTORIAL HepG2 Assay for M19 Transcription Factor (Internal Marker) (AID 2282974; active means hit-call score of the fitted dose curve at least 0.9, where 1 is the maximum). The settings on record: HepG2 Attagene TRANS-FACTORIAL M19 internal marker reporter. In outline:
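Gain-of-signal in reporter mRNA, relative to DMSO, was scored from capillary electrophoresis fluorescence. HepG2 cells carried transiently transfected multiple reporter transcription units and were incubated with test chemicals for 24 h.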

Results filed as inconclusive are left out. Calls of active or inactive are those of the source. How the source made its calls, unless noted: active means hit-call score of the fitted dose curve at least 0.9, where 1 is the maximum; inactive means score below 0.9.

Transcription factor Sp1 (Homo sapiens), sequence (P08047 whole entry, looked up): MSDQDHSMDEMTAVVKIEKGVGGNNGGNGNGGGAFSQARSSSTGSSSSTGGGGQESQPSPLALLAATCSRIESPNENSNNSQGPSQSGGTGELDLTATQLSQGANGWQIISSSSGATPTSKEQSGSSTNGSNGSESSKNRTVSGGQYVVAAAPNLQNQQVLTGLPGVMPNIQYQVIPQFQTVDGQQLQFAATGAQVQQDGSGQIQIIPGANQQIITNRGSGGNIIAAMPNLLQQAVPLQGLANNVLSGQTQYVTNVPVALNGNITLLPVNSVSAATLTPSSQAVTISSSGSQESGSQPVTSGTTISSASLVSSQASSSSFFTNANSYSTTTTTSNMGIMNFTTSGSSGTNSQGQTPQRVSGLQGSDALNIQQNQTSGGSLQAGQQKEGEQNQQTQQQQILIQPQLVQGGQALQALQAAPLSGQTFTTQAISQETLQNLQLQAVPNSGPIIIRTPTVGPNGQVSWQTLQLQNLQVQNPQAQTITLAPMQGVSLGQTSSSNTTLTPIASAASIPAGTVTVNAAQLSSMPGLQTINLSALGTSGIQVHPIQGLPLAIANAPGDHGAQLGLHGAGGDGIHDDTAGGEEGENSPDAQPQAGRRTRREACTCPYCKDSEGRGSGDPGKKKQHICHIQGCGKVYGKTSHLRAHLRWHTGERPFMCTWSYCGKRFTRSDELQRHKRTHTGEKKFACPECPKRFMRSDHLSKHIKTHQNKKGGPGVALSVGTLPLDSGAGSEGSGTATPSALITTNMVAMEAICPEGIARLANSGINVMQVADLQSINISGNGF
Nuclear receptor subfamily 1 group I member 3 (Homo sapiens), sequence (Q14994 whole entry, looked up, the tested form may be a part): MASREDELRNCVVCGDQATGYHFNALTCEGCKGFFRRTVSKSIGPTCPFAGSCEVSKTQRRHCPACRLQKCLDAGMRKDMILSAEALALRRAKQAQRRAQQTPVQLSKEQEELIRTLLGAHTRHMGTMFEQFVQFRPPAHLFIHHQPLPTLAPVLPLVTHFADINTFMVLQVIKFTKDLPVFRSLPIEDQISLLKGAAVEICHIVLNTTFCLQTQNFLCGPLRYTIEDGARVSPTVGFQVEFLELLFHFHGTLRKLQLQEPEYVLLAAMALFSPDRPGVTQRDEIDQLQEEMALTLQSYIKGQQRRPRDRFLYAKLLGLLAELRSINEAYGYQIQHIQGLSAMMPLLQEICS
X-box-binding protein 1 (Homo sapiens), sequence (P17861 whole entry, looked up, the tested form may be a part): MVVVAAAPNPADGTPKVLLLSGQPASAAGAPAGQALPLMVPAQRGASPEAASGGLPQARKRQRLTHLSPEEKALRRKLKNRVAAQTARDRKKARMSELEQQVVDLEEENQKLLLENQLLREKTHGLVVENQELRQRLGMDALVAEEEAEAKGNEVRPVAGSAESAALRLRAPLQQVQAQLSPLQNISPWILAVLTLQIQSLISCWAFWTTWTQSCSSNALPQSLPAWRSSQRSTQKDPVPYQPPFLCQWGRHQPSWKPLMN
Signal transducer and activator of transcription 3 (Homo sapiens), sequence (P40763 whole entry, looked up): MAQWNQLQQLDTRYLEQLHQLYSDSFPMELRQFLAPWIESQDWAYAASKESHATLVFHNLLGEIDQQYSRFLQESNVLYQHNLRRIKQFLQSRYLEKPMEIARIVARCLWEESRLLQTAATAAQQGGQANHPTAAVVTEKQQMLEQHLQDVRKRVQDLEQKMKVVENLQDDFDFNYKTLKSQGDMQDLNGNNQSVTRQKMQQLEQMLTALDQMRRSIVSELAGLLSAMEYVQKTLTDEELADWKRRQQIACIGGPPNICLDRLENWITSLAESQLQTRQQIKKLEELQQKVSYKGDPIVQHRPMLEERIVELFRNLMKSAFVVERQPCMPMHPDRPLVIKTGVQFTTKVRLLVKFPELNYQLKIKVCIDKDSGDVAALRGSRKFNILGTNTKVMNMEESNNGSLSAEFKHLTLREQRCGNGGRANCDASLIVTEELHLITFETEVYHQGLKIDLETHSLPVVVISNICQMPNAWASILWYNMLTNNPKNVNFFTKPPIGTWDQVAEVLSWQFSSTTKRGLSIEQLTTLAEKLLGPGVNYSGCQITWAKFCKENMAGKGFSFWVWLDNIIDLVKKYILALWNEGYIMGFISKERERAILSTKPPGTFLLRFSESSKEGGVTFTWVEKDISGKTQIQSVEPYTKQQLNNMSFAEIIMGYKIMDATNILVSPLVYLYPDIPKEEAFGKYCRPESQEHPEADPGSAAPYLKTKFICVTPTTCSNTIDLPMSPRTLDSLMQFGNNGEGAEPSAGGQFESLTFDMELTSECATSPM
Steroid hormone receptor ERR1 (Homo sapiens), sequence (P11474 whole entry, looked up, the tested form may be a part): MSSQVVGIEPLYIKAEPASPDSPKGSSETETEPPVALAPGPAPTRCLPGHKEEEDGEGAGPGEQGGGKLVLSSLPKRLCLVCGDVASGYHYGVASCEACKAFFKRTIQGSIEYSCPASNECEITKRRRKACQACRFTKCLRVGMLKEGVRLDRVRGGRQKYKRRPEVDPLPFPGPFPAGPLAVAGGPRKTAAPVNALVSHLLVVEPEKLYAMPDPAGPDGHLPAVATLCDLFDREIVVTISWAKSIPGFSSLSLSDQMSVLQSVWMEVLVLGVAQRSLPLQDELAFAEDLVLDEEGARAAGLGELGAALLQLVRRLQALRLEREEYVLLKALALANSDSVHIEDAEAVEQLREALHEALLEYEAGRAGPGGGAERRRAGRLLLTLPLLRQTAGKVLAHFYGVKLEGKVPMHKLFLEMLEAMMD
Estrogen receptor (Homo sapiens), sequence (P03372 whole entry, looked up, the tested form may be a part): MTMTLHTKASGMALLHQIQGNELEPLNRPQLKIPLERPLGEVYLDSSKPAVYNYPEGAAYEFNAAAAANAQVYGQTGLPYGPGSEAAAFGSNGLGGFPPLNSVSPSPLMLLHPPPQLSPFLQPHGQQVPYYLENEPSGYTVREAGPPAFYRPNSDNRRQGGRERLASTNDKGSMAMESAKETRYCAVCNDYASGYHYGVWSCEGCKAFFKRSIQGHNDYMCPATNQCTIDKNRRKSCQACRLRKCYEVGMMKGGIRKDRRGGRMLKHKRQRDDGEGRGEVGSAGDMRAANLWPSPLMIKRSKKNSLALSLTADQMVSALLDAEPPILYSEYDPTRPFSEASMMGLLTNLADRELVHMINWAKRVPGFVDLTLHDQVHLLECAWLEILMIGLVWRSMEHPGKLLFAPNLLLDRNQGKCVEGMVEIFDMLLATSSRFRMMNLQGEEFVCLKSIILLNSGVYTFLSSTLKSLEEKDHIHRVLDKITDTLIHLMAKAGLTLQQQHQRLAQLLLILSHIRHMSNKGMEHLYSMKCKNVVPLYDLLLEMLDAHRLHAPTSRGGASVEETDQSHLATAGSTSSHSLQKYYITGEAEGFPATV
Paired box protein Pax-6 (Homo sapiens), sequence (P26367 whole entry, looked up): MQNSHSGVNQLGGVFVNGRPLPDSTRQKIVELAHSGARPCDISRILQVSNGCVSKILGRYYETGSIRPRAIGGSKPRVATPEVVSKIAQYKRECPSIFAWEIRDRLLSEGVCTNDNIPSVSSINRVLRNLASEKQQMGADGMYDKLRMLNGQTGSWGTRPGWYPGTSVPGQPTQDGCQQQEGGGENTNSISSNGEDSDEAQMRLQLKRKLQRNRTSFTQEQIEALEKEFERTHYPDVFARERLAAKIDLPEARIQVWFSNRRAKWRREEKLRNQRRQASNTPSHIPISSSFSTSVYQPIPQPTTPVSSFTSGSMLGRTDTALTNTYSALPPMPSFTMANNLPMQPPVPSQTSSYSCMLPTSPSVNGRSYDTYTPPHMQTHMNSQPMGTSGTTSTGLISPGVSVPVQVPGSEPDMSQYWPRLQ

With `O=C1c2c(O)ccc(Nc3ccc(CCO)cc3)c2C(=O)c2c([N+](=O)[O-])ccc(O)c21`, the AC50 (in general, the concentration giving half of the maximal activity seen) is 38.6 µM (active) in test [1], 6.06 µM (active) in test [2], 24.1 µM (active) in test [3] and 4.01 µM (active) in test [4]. Further, the compound was classed as inactive in [5], in [6], in [7], in test [8], in [9] and in test [10]. For the same compound, the call in test [11], in [12], in test [13], in test [14] and in test [15] was inactive.

With `O=C(O)C(F)(F)C(F)(F)C(F)(F)C(F)(F)C(F)(F)C(F)(F)C(F)F`, the result in test [1], in test [4], in test [5], in test [6], in [8] and in test [10] was inactive. Further, the call in test [11], in [12], in test [16], in test [15] and in test [17] was inactive. For the same compound, the AC50 in [2] is 27.6 µM (active); in test [3], 46.1 µM (active); in test [7] it was 63.5 µM (active); in [14], 41.4 µM (active).

Consider `NC(=O)C(F)(F)C(F)(F)C(F)(F)C(F)F`, for which the outcome in [1], in test [18], in test [2], in [3], in test [5] and in [6] was inactive. The compound was called inactive in test [7], in test [8], in test [10], in test [11], in test [12] and in test [16]. Besides, the compound was called inactive in [14], in test [15] and in test [17].

As for `c1ccc(C[P+](c2ccccc2)(c2ccccc2)c2ccccc2)cc1`, the result in [1], in test [2], in test [3], in test [4], in test [5] and in test [6] was inactive. Further, the call in test [7], in test [8], in test [9], in [10], in test [11] and in test [12] was inactive. Further, the call in [16], in [19], in [20] and in test [17] was inactive. In addition, the AC50 in test [15] was 53.4 µM (active).

On to `C[C@]12CC[C@H]3C(=CCc4cc(O)ccc43)[C@@H]1CCC2=O`, for which the result in test [1], in test [3], in [5], in test [6], in test [7] and in [8] was inactive. The compound was classed as inactive in [9], in test [10], in test [11], in test [12], in test [13] and in test [19]. The call in test [15], in [20] and in [17] was inactive. Besides, in test [2], the AC50 was 26.6 µM (active).

Turning to `CCc1ccc(C)nc1`, the result in [1], in [2], in test [3], in [4], in test [5] and in test [6] was inactive. The result in test [7], in [8], in [9], in [10], in [11] and in test [12] was inactive. Besides, the result in test [16], in [13], in [15], in test [20] and in test [17] was inactive.

On to `F[Si-2](F)(F)(F)(F)F`, for which the outcome in test [1], in [2], in test [3], in test [4], in [5] and in [6] was inactive. In addition, the compound was called inactive in test [7], in test [8], in test [9], in test [11], in test [12] and in test [16]. In addition, the compound was called inactive in [19] and in test [15].

As for `O=C(O)C(F)(F)C(F)(F)C(F)(F)C(=O)O`, the result in test [1], in test [2], in test [3], in test [5], in test [6] and in [7] was inactive. The outcome in test [8], in [9], in test [11], in [12], in [16] and in test [14] was inactive. Further, the outcome in test [15] and in [20] was inactive.
